Assay outcomes (PubChem)
MCF10A rereplic = A quantitative high throughput screen for small molecules that induce DNA re-replication in MCF 10a normal breast cells; MCF 10A DNA re-replication, Hoechst nuclear intensity, 48 h; Potency, µM (highest dose often 46.1 µM), without a hit: at the highest dose activity, positive = re-replication, usual class: activators; 350,000 tested, 2.9% active; AID 624296, 2012; note: % of control where 0% means no effect; nearly all actives have a fitted effect of over 50% in size
KB-3-1 tox = qHTS assay for MDR1-selective chemotherapeutics: Primary screen using the parental adenocarcinoma cell KB-3-1. KB-3-1 viability, CellTiter-Glo ATP luminescence, 72 h. Potency, µM (top dose mostly 46.1 µM), actives largely listed as cytotoxic. 400,000 tested, 1.4% active; note: % is set by controls: 0 for no effect and ±100 for the full control effect; nearly all actives have a fitted effect of over 60% in size
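Parental KB-3-1 viability, qHTS format: 72 h compound exposure, 37 °C; CellTiter-Glo; media-only wells and DMSO plates as controls; concentration-effect fits on corrected data.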
KB-V1 cytotox = qHTS assay for MDR1-selective chemotherapeutics: Primary screen using the drug-selected MDR subline cells KB-V1 | KB-V1 MDR cells viability, CellTiter-Glo, 72 h | Potency, µM (doses to about 46.1 µM), usual class: cytotoxic | 400,000 tested, 3.4% active; note: % is set by controls: 0 for no effect and ±100 for the full control effect; nearly all actives have a fitted effect of over 60% in size
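In this primary screen, KB-V1 cells overexpressing P-gp are incubated with library compounds (lowest to highest concentration) for 72 h at 37 degrees C before a luminescent ATP viability read.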
SW480 rereplic = A quantitative high throughput screen for small molecules that induce DNA re-replication in SW480 colon adenocarcinoma cells | SW480 DNA re-replication, Hoechst DNA content imaging, 48 h | Potency, µM (highest dose often 46.1 µM), for inactives: at the highest dose re-replication activation, usual class: activators | 340,000 tested, 1.8% active; note: % of control where 0% means no effect; nearly all actives have a fitted effect of over 55% in size
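First, 250 cells per well were seeded. Next, compound or vehicle (23 nL) was pinned in, plates sat 48 hr at 37 C. Finally Hoechst was added for 40 min before fluorescence scanning.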
PINK1 expr mod = A Quantitative High throughput Screen to Identify Chemical Modulators of PINK1 Expression; PINK1 immunofluorescence, high-content cytometry, 24 h; Potency, µM (series often up to 76.6 µM), inactives show top-dose activation (PINK1 increase), hits mostly activators; 410,000 tested, 0.2% active; AID 624263, 2012; active = well fitted activation curve with a large enough effect; inconclusive = small, poorly fitted or top-dose-only effect; cell line not stated here; note: % of control where 0% means no effect; nearly all actives have a fitted effect of over 65% in size
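Compound titrations (5 concentrations, 24 h) on a stable cell line; DMSO and CCCP controls. Endpoint: fixed-cell PINK1 immunofluorescence with mitochondrial, cell and nuclear markers, scanned by microplate cytometer.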
TSG101-PTAP inh = qHTS Assay for Iinhibitors of HIV-1 Budding by Blocking the Interaction of PTAP/TSG101; Tumor susceptibility gene 101 protein (Homo sapiens), Q99816; Fluorescence polarization, FITC-PTAP peptide / Tsg101 binding; Potency, µM (series often up to 115 µM), inactives show top-dose activity change, negative = inhibition, usual class: inhibitors; 340,000 tested, under 10 active; AID 493005, 2010; active = well fitted inhibition curve with a large enough effect in the main read-out, with a control signal flat, not every such curve was filed as active; inconclusive = small, poorly fitted or top-dose-only effect, or effect the other way, or a change in a side signal; inactive = no such curve, though single readings can be large or run the other way; note: % of control where 0% means no effect
Target sequence (Q99816 whole entry, looked up): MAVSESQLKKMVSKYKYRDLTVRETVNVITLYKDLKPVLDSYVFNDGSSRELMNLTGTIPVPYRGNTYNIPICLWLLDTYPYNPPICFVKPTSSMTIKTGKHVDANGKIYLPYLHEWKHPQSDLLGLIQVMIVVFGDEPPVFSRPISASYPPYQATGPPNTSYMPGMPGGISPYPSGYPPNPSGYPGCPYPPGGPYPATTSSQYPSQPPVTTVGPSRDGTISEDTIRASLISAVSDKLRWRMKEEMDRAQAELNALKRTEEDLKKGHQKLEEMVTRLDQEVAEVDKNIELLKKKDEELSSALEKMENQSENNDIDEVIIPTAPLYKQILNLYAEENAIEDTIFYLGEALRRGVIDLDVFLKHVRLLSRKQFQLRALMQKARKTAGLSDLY
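Steps: Tsg101 binding domain dispensed (10 uM final), compounds pinned in DMSO, FITC-labeled PTAP-motif peptide added (50 nM final); after 20 min binding at room temperature, polarization measured.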
* hit, by the source's call; i = inactive; ? = inconclusive; . = no result shown; [ ] = remark or other dose. A selection: hits, their analogues and other compounds. The true share with any hit is near 6.8%. Unless noted, calls come from the whole dose curve; as a rule, active = well fitted curve in the direction sought with a large enough effect; inconclusive = small, poorly fitted or top-dose-only effect, or another doubt; inactive = no such curve, though single readings can be large; an effect the other way counts as inactive or inconclusive. Potency is the fitted concentration of half-maximal effect.

SMILES	MCF10A rereplic	KB-3-1 tox	KB-V1 cytotox	SW480 rereplic	PINK1 expr mod	TSG101-PTAP inh
CCC(C)C(NC(=O)C1CCC(C)CC1)C(=O)Nc1ccc(OC)cc1OC (stereo not drawn)	-11%	i	i	7%	9%	0%
Cc1c(/C=N/NC(N)=O)c2ccccn2c1C(=O)c1ccc(F)cc1	19%	i	18µM*	-4%	-2%	2%
CCOC(=O)C1(Cc2cccc(Cl)c2)CCCN(C(=O)c2ccoc2C)C1 (stereo not drawn)	?	i	i	16µM*	-1%	-6%
CCn1c2ccccc2c2cc(/C=N/n3c(-c4cc(C)[nH]n4)n[nH]c3=S)ccc21	8.2µM*	i	i	-32%	2%	-2%
Cc1ccccc1OCC(=O)NNC(=O)C1CCN(c2ncnc3sc(C)c(C)c23)CC1	18%	?	?	-6%	2%	-1%
COC(=O)c1cc2c(ccn2-c2ccc(F)cc2)n1CC(=O)OC(C)C	16µM*	i	?	-8%	5%	-3%
COc1cccc(-c2nc(CS(=O)(=O)CC(=O)Nc3ccccc3C)c(C)o2)c1	1%	i	i	10%	6%	-7%
Cc1cccc(C(=O)N2CCN(c3ccccn3)CC2)c1	0%	i	?	11%	0%[38.3 µM]	-6%
Cc1ccc(S(=O)(=O)Nc2cc(=O)[nH]c(SCc3ccc(Cl)cc3)n2)cc1	18µM*	i	i	-71%	8%	-3%
CCOc1ccccc1CNC(=O)c1cc2c(=O)n(Cc3ccccc3)ccc2nc1C	.	i	i	.	3%	.
O=C(CC1SC(=Nc2cccc3ccccc23)N(Cc2ccccn2)C1=O)Nc1ccccc1Br (stereo not drawn)	?	?	16µM*	15%	2%	1%
CS(=O)(=O)N1CCCC(c2nc(-c3ccc(S(=O)(=O)NCc4ccccc4)cc3)no2)C1 (stereo not drawn)	?	?	3.3µM*	0%	-1%[38.3 µM]	-3%
CCS(=O)c1scc(-c2ccc(Cl)cc2)c1C#N (stereo not drawn)	9%	?	21µM*	-7%	0%	-3%
Cc1ccc(-c2cc(C(F)F)n3ncc(C(=O)N4CCc5ccccc54)c3n2)cc1	2.6µM*	i	5.8µM*	7.3µM*	0%	-1%
O=C(CSc1nnc(-c2cccnc2)n1Cc1ccco1)c1ccc2ccccc2c1	4%	i	15µM*	-3%	-3%	-6%
O=C(CSc1nnc(-c2ccc3c(c2)OCO3)o1)Oc1ccccc1	.	i	i	.	1%	.
CCc1ccc(CN2CCN(S(=O)(=O)Cc3ccccc3)CC2)cc1	26%	i	10µM*	-2%	7%[38.3 µM]	-5%
COc1ccc(NC(=O)c2cc(Br)ccc2Cl)c(OC)c1	-47%	i	16µM*	-1%	6%	-2%
COc1ccc(Nc2nnc(SCc3cn4c(C)cccc4n3)s2)cc1	?	12µM*	?	?	8%	0%
COc1cccc(NC(=O)C2(C)CCN2C(=O)CC2CCCC2)c1 (stereo not drawn)	.	i	16µM*	.	0%	.
CCSc1nnc(NC(=O)CSc2nnc(Cc3cccn3C)n2-c2ccc(F)cc2)s1	?	i	16µM*	2%	1%	0%
CCN(CC)c1ccc(-c2nnc(SCC(=O)NCc3ccco3)n2CC)cc1	.	i	i	.	-1%	.
O=[S+]([O-])(Nc1ccccc1F)c1cccc(NC/C=C/c2ccccc2)c1	.	i	i	.	.	.
C=CCn1c(SCc2nc3ccccc3c(=O)[nH]2)nc2scc(C3CC3)c2c1=O	21µM*	i	i	?	-1%	7%
CCc1ccc(-n2c(=O)c3c4c(sc3n(CC(=O)N3CCC(C)CC3)c2=O)CCC4)cc1	.	i	i	.	0%	.
SMILES	MCF10A rereplic	KB-3-1 tox	KB-V1 cytotox	SW480 rereplic	PINK1 expr mod	TSG101-PTAP inh
Cc1cc(C(C)(C)C)ccc1OCCN1CCCC1	?	i	i	0%	1%	-3%
NNC(=O)c1cc2ccccc2[nH]1	12µM*	?	i	18µM*	7%	-5%
Oc1ccc(Cl)cc1CNc1ccc(Br)cn1	?	?	i	?	7%	-1%
Cc1nc(N)sc1-c1csc(Nc2ccc(Cl)cn2)n1	?	i	18µM*	1%	3%[38.3 µM]	-7%
COc1cc(=O)n2c(c1C(=O)NCc1ccc3c(c1)OCO3)CCN(C(=O)c1ccccc1F)CC2	.	.	.	.	1%	.
CCC1CN(CCNC(=O)c2cc(C(C)C)nn2C)Cc2cc(OC)ccc2O1 (stereo not drawn)	.	.	.	.	1%	.
CCn1c(=N)c(C(=O)NCC2CCCO2)cc2c(=O)n3cc(C)ccc3nc21 (stereo not drawn)	.	i	i	.	1%	.
COc1cccc(-c2cncnc2NCc2ccccc2OC)c1	.	.	.	.	9%	.
COCCCNC(=S)NC(=O)c1ccc(C)cc1	5%	i	18µM*	-8%	1%	1%
O=C(NCCc1ccccc1)c1ccc2c(c1)N(Cc1ccc(Cl)cc1)C(=O)c1ccccc1S2(=O)=O	.	i	i	.	2%	.
CCCC(CCC)C(=O)Nc1cccc(-c2cn3c(n2)SCC3)c1	-5%	i	i	0%	-2%	-4%
COc1ccc(C)cc1NC(=O)N1CCC(CN2CCOCC2)CC1	.	.	.	.	-1%	.
CCOc1cc(NC(=O)c2cccs2)c(OCC)cc1NC(=O)CCC(=O)NCC1CCCO1 (stereo not drawn)	?	i	i	6.5µM*	1%	3%
Cc1cccc(C(=O)O/N=C(\N)Cc2ccc([N+](=O)[O-])cc2)c1	19%	?	?	-3%[9.22 µM]	-2%	-5%
CC1Oc2ccccc2N(CC(=O)NCc2ccc3c(c2)OCO3)C1=O (stereo not drawn)	-6%	i	i	-1%	0%	0%
CN1Cc2c(N3CCOCC3)nc3sc(C(=O)c4ccc(Br)cc4)c(N)c3c2CC1(C)C	18µM*	?	?	?	-3%	-2%
Cc1cccc(CNc2nc(-c3ccc(C(=O)N(C)C)cc3)nc3ccccc23)c1	.	.	.	.	1%	.
COc1cc(NC(=O)C2CCCN(S(=O)(=O)c3cn(C)cn3)C2)cc(OC)c1 (stereo not drawn)	.	.	.	.	0%	.
CCc1ccc2c(c1)[C@H]1OCC[C@H]1[C@@H](c1cccs1)N2	5.8µM*	13µM*	?	5.2µM*	0%	-2%
